Source: the supplement of paper PMC10646978
± gives the standard deviation.

How the values were obtained:
Details in all cases: modulator concentration 10 µM
[1] = system: RAW-Dual (murine macrophage reporter line); test: NF-kB reporter (SEAP) activity fold change vs agonist alone; higher = enhanced NF-kB activity
Procedure, shortened: (§1)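 RAW-Dual murine macrophage reporter cells were seeded at 50 000 per well in 384-well plates and pre-incubated 1 hour at 37 °C with compound pin-transferred to 10 μM final. After 1 hour, a PRR agonist was added and cells incubated overnight. Supernatant NF-κB (SEAP, QUANTI-Blue, 620 nm absorbance) and IRF (Lucia luciferase, QUANTI-Luc, luminescence) signals were divided by the mean agonist-only control on the same plate to give fold change. Two replicate plates were averaged, with errors by propagation.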

[2] = system: RAW-Dual (murine macrophage reporter line); test: IRF reporter (Lucia luciferase) activity fold change vs agonist alone; higher = enhanced IRF activity
Procedure, shortened: as §1

[3] = system: RAW-Dual (murine macrophage reporter line); test: viability score (confluency relative to resting cells, overnight) (fraction); higher = more viable, active = viable (0.7 or more)
Procedure, shortened: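 RAW-Dual macrophages in 384-well plates were incubated overnight with compound, final concentration 10 μM. Confluency images from IncuCyte were processed in IncuCyte software into two masks covering all imaged wells. The viability score is each well's confluency relative to resting cells, and a compound met the cutoff when both masks exceeded 70% of resting cells.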

[4] = agonist: CpG ODN 1826 0.5 ug/mL

SMILES	NF-kB reporter [1, 4]	NF-kB reporter ([1]; agonist: LPS 0.1 ug/mL)	NF-kB reporter ([1]; agonist: MPLA […])	IRF reporter ([2]; agonist: 3'3'-cGAMP 10 ug/mL)	IRF reporter ([2]; agonist: LPS 0.1 ug/mL)	IRF reporter ([2]; agonist: MPLA […])	viability score [3]
CNCC[C@@H](Oc1ccccc1C)c1ccccc1.Cl	0.744 ± 0.079	0.996 ± 0.05	1.26 ± 0.085	1.02 ± 0.11	0.95 ± 0.041	0.792 ± 0.16	0.958 (active)
O=C(O)c1ccc2c(c1)nc(Nc1cccc(Cl)c1)c1ccncc12	1.24 ± 0.19	1.35 ± 0.35	1.4 ± 0.34	0.993 ± 0.033	1.39 ± 0.32	0.832 ± 0.083	0.986 (active)
COCCCOc1ccnc(CS(=O)c2nc3ccccc3[nH]2)c1C (centres undefined)	1.24 ± 0.3	1.07 ± 0.098	1.11 ± 0.11	0.839 ± 0.029	1.22 ± 0.13	1.28 ± 0.23	0.98 (active)
Cc1cccc2sc(OC3CN(C(=O)Nc4ccccc4C(F)(F)F)C3)nc12	0.912 ± 0.047	1.13 ± 0.089	0.872 ± 0.043	1.12 ± 0.065	1.19 ± 0.19	1.15 ± 0.31	0.981 (active)
CN1CCC(=C2c3ccccc3CCc3sccc32)CC1.O=C(O)CC(O)C(=O)O	0.574 ± 0.054	0.705 ± 0.035	0.868 ± 0.094	0.692 ± 0.036	1.09 ± 0.073	1 ± 0.12	0.385 (inactive)
O=C(O[C@H]1C[C@H]2CC3C[C@@H](C1)N2CC3=O)c1c[nH]c2ccccc12	0.524 ± 0.055	0.598 ± 0.1	0.693 ± 0.03	0.92 ± 0.051	0.909 ± 0.03	0.912 ± 0.084	0.998 (active)
O=C1OCCN1C1CCN(C(=O)C2(c3ccc(F)cc3)CC2)C1 (centres undefined)	0.862 ± 0.094	0.907 ± 0.16	1.06 ± 0.074	0.843 ± 0.15	1.28 ± 0.3	1.45 ± 0.51	0.951 (active)
Cc1ccc(Nc2ccc(NC(=O)C(C)C)cc2)nn1	0.988 ± 0.042	0.993 ± 0.082	1.11 ± 0.07	1.05 ± 0.048	1.2 ± 0.26	1.29 ± 0.44	0.981 (active)
CSCCC(NC(C)=O)C(=O)N1CCc2nc3ccc(F)cn3c(=O)c2C1 (centres undefined)	1.05 ± 0.097	1.05 ± 0.088	0.906 ± 0.074	0.97 ± 0.085	1.24 ± 0.15	1.13 ± 0.12	1.01 (active)
CC(C)Oc1cccc(C(=O)NC(=S)N2CCN(c3ccc([N+](=O)[O-])cc3)CC2)c1	0.83 ± 0.064	0.943 ± 0.053	1.09 ± 0.1	0.829 ± 0.038	1.19 ± 0.089	1.34 ± 0.15	1.02 (active)
ON=C1ON=C(c2ccccc2)C1=NO	0.867 ± 0.067	0.775 ± 0.038	0.875 ± 0.078	0.176 ± 0.0086	1.29 ± 0.078	1.42 ± 0.13	0.998 (active)
Cc1ccc(-c2nc(O)nc3ccccc23)cc1	1.28 ± 0.37	1.11 ± 0.086	1.07 ± 0.086	0.786 ± 0.054	0.967 ± 0.14	0.966 ± 0.11	0.931 (active)
